# Experimental data: PubChem BioAssay (NCI)
# “And” between values parts separate entries of the source, which are not always exact repeats. Equal values may be shown once. The panel holds about 83,000 compounds, 20% with a hit somewhere; the sample as a whole holds those more often.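 Treatment: one concentration, 48 hours, 96-well format. Scoring: percent growth, with anything below 10 considered active.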 The source made the active and inactive calls.
# Test system: SK-OV-3 ovarian
# Experiment: NCI-60 one-dose screen, 48 h (100 = growth as untreated, 0 = no growth, -100 = all killed)
# Settings: 10 µM
# Procedure: Growth inhibition of the SK-OV-3 human tumor cell line is measured as a screen for anti-cancer activity. Cells are grown in 96 well plates and exposed to the test compound for 48 hours. Compounds are tested at a single concentration, which is 10^-5 M for most compounds. The reported endpoint is percent growth (GI% or GIPRCNT), where numbers from 0 - 100% represent growth inhibition, and numbers from -100% - 0 represent cell death. For example, a value of 40 represents 60% growth inhibition. A value of 0 means no net growth occurred over the course of the experiment. A value of -40 indicates 40% of cells at the beginning of the experiment died by the end of the experiment. A value of -100 means all cells are dead at the end of the experiment.
# NCI-60 Human Tumor Cell Lines Screen was performed using the standard one-dose NCI protocol, which is described in more detail at https://dtp.cancer.gov/discovery_development/nci-60/default.htm.
# Compounds with GIPRCNT values below 10 were considered active. Activity score was based on GIPRCNT using the following formula: […]
# Score is 0 for GIPRCNT values of 100 or above, 50 for GIPRCNT values of 0, and 100 for GIPRCNT values of -100.
row,Structure (SMILES),growth
1,O=c1ccn2c(n1)OC1CC2OC1COC(c1ccccc1)(c1ccccc1)c1ccccc1 (stereo not given),101% (inactive)

# Same assay, conditions: 10 µM unless noted
row,Structure (SMILES),growth
1,CNc1ccc(O)cc1,105% (inactive) and 108% (inactive)
2,CC(=O)c1cccc(OC(=O)c2ccccc2)c1,97.6% (inactive)
3,C=CCN1C(=O)c2ccccc2C1=O,105% (inactive)
4,O=P(O)(O)OC1C(OP(=O)(O)O)C(OP(=O)(O)O)C(OP(=O)(O)O)C(OP(=O)(O)O)C1OP(=O)(O)O.[Cu+2] (stereo not given),114% (inactive)
5,CCCC(=O)Oc1ccc2ccccc2c1,91.8% (inactive)
6,CN(C)CC(CN(C)C)C(O)c1ccccc1 (stereo not given),103% (inactive)
7,N=c1sc2ccccc2n1CC(=O)O,106% (inactive)
8,Cc1cc(O)c(C(C)C)cc1N=O,96.4% (inactive) and 105% (inactive)
9,CN(C=O)c1ccccc1,86.7% (inactive)
10,Cc1cccc(Cl)c1N,113% (inactive)
11,CCNC1=CC(=O)c2ncccc2C1=O,73.5% (inactive)
12,COC(=O)c1nc(N)nc(C(=O)OC)c1C(=O)c1cccc2ccccc12,121% (inactive)
13,CC1(C)OC(=O)C(=Cc2ccc(C#N)cc2)C(=O)O1,104% (inactive) and 106% (inactive)
14,NC1=NC(c2ccccc2)N=C(Nc2ccccc2)N1 (stereo not given),94.3% (inactive) and 67.6% (inactive)
15,COc1ccc(S(=O)(=O)c2ccc(F)cc2)cc1,108% (inactive)
16,Cc1onc(-c2c(F)cccc2Cl)c1-c1ncc(-c2ccc(Cl)cc2)o1,71% (inactive) and 61.4% (inactive)
17,N=C(N)N1CCc2ccccc2C1,101% (inactive) and 107% (inactive)
18,Clc1ccc2c(c1)N(C1CCCN(Cc3ccccc3)C1)c1ccccc1S2 (stereo not given),26.8% (inactive)
19,O=[N+]([O-])c1ccc(NC2CCCCC2)nc1,108% (inactive)

row,Structure (SMILES),growth
1,O=C(OCc1ccccc1)c1ccccc1,99.1% (inactive) and 93.6% (inactive)
2,COc1ccc([N+](=O)[O-])cc1OC,114% (inactive) and 119% (inactive)
3,COc1cc(C2c3cc4c(cc3C(OC(=O)C[n+]3ccccc3)C3COC(=O)C23)OCO4)cc(OC)c1OC (stereo not given),33% (inactive)
4,CCCCOC1NC(=O)NC(=O)C1(F)C(=O)OCC (stereo not given),91.7% (inactive) and 81.6% (inactive)
5,CCN(CC)Cc1cc2[nH]c3c4ccc(Cl)cc4ncc3c2cc1OC,83.8% (inactive) and 105% (inactive)
6,Cc1ccc([N+](=O)[O-])cc1Br,96.4% (inactive)
7,Cc1cc(=NO)cc(C)n1O,104% (inactive)
8,CCOC(=O)C1=C(C)NC(C)=C(C(=O)OCC)C1,105% (inactive) and 112% (inactive)
9,O=C(O)c1c2c(nc3ccccc13)Cc1ccccc1-2,99.7% (inactive) and 102% (inactive)
10,O=C(/C=C/C=C/c1ccc2c(c1)OCO2)N1CCCCC1,101% (inactive) and 102% (inactive)
11,Cc1cc(Cl)nc(Nc2ccccc2)n1,102% (inactive)
12,C#CCOC(=O)C(N)CS (stereo not given),101% (inactive)
13,NNc1ncnc2cccc(Cl)c12,94.4% (inactive)
14,O=[N+]([O-])c1ccc(N/N=C/C2CCCCCC2)c([N+](=O)[O-])c1,102% (inactive)
15,Nc1nc(N)c2cc(S(=O)(=O)c3ccccc3)ccc2n1,62.1% (inactive) and 52.1% (inactive)
16,CC(C)(C(=O)c1cccnc1)c1cccnc1,109% (inactive) and 115% (inactive)
17,CCCCCCC(C)CC1=C(O)c2ccccc2C(=O)C1=O (stereo not given),78% (inactive)
18,O=C(O)/C=C/C=C/c1ccccc1,113% (inactive) and 104% (inactive)
19,O=C(O)C1CSCN1 (stereo not given),105% (inactive) and 94.9% (inactive)

# Same assay, conditions: 100 µM
row,Structure (SMILES),growth
1,O=c1ccn2c(n1)OC1CC2OC1COC(c1ccccc1)(c1ccccc1)c1ccccc1 (stereo not given),70.9% (inactive)
